Measured values as given in PubChem BioAssay AID1159580 (chemical genetic matrix, 2015).
Where “and” joins values, the source holds several entries; their conditions need not be identical. Equal entries are not always repeated. Out of some 5,500 compounds screened, about 2,000 (36%) were called active. Inconclusive results (about 18%) are left out. Rule as the data show it: active = normalized growth mostly below about 0.91 (no sharp cut-off); inconclusive = no clear call, values can overlap the other calls; inactive = mostly above about 0.92. Some of the results follow.

Assay: chemical genetic growth profiling, strain panel (AID 1159580);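 also: tested at 20 µM; growth read once vehicle control cultures reached saturation at 30 °C; 1 = growth at the plate median or of vehicle wells; lower values mean less growth of the strain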
Conditions: S. cerevisiae deletion strains, growth OD

Measured: normalized growth

CC(=O)O[C@H]1C[C@@H](OC(C)=O)C(C)(C)C2C[C@@H](O)[C@]3(C)C(CC[C@@]4(C)[C@H](c5ccoc5)OC(=O)[C@H]5O[C@]543)[C@]21C (stereo partly specified)
active: locus YGL253W, strain hxk2, stronger effect = lower value 0.897
inactive: locus YAL021C, strain ccr4, stronger effect = lower value 1.05 | locus YAL026C, strain drs2, stronger effect = lower value 0.985 | locus YAL030W, strain snc1, stronger effect = lower value 0.995 | locus YBL061C, strain skt5, stronger effect = lower value 0.992 | locus YBR009C, strain hhf1, stronger effect = lower value 1 | locus YBR021W, strain FUR4, stronger effect = lower value 1.01 | locus YBR023C, strain chs3, stronger effect = lower value 1 | locus YBR171W, strain sec66, stronger effect = lower value 0.96 | locus YBR229C, strain ROT2, stronger effect = lower value 0.947 | locus YBR231C, strain swc5, stronger effect = lower value 0.977 | locus YBR279W, strain paf1, stronger effect = lower value 0.996 | locus YCL011C, strain gbp2, stronger effect = lower value 0.996 | locus YCL016C, strain dcc1, stronger effect = lower value 1.03 | locus YCL029C, strain bik1, stronger effect = lower value 0.971 | locus YCL069W, strain vba3, stronger effect = lower value 0.969 | locus YCR088W, strain abp1, stronger effect = lower value 0.983 | locus YDL005C, strain med2, stronger effect = lower value 1.01 | locus YDL035C, strain GPR1, stronger effect = lower value 0.965 | locus YDL040C, strain nat1, stronger effect = lower value 0.976 | locus YDL074C, strain BRE1, stronger effect = lower value 0.939 | locus YDL101C, strain DUN1, stronger effect = lower value 0.992 | locus YDL185W, strain tfp1, stronger effect = lower value 0.956 | locus YDL192W, strain arf1, stronger effect = lower value 0.977 | locus YDR001C, strain nth1, stronger effect = lower value 0.989 | locus YDR069C, strain doa4, stronger effect = lower value 0.981 | locus YDR101C, strain arx1, stronger effect = lower value 0.954 | locus YDR137W, strain rgp1, stronger effect = lower value 0.987 | locus YDR159W, strain sac3, stronger effect = lower value 0.936 | locus YDR162C, strain NBP2, stronger effect = lower value 0.948 | locus YDR195W, strain ref2 0.935 | locus YDR297W, strain sur2, stronger effect = lower value 0.992 | locus YDR318W, strain mcm21, stronger effect = lower value 0.982 | locus YDR334W, strain swr1, stronger effect = lower value 0.993 | locus YDR335W, strain msn5, stronger effect = lower value 0.99 | locus YDR388W, stronger effect = lower value 0.99 | locus YDR392W, strain spt3, stronger effect = lower value 0.966 | locus YDR502C, strain sam2, stronger effect = lower value 0.996 | locus YEL003W, strain gim4, stronger effect = lower value 0.977 | locus YEL037C, strain rad23, stronger effect = lower value 0.989 | locus YEL061C, strain CIN8 (second series), stronger effect = lower value 0.982 | locus YER015W, strain faa2, stronger effect = lower value 0.997 | locus YER016W, strain bim1, stronger effect = lower value 0.977 | locus YER110C, stronger effect = lower value 0.966 | locus YER111C, strain swi4, stronger effect = lower value 0.975 | locus YER155C, strain BEM2 (second series), stronger effect = lower value 1.02 | locus YER155C, strain BEM2, stronger effect = lower value 1.02 | locus YER167W, strain BCK2, stronger effect = lower value 0.995 | locus YFR010W, strain ubp6, stronger effect = lower value 0.963 | locus YGL078C, strain dbp3, stronger effect = lower value 0.978 | locus YGL086W, strain mad1, stronger effect = lower value 0.997 | locus YGL167C, strain pmr1, stronger effect = lower value 1 | locus YGL173C, strain kem1, stronger effect = lower value 0.962 | locus YGL227W, strain vid30, stronger effect = lower value 0.986 | locus YGL240W, strain doc1, stronger effect = lower value 0.973 | locus YGL248W, strain PDE1, stronger effect = lower value 0.97 | locus YGR078C, strain PAC10, stronger effect = lower value 1.01 | locus YGR135W, strain pre9, stronger effect = lower value 1.04 | locus YGR252W, strain gcn5, stronger effect = lower value 0.941 | locus YHR013C, strain ard1, stronger effect = lower value 0.997 | locus YHR027C, strain rpn1, stronger effect = lower value 0.986 | locus YHR030C, strain SLT2, stronger effect = lower value 0.982 | locus YHR079C, strain IRE1 (second series), stronger effect = lower value 0.986 | locus YHR079C, strain IRE1, stronger effect = lower value 0.999 | locus YHR094C, strain hxt1, stronger effect = lower value 0.975 | locus YHR129C, strain ARP1, stronger effect = lower value 0.988 | locus YHR142W, strain chs7, stronger effect = lower value 0.977 | locus YHR200W, strain rpn10, stronger effect = lower value 0.979 | locus YIL066C, strain RNR3, stronger effect = lower value 0.935 | locus YIL073C, strain SPO22, stronger effect = lower value 0.893 | locus YIL125W, strain kgd1, stronger effect = lower value 0.989 | locus YIR030C, strain dcg1, stronger effect = lower value 0.989 | locus YJL092W, strain hpr5, stronger effect = lower value 0.99 | locus YJL095W, strain BCK1 (second series), stronger effect = lower value 0.973 | locus YJL095W, strain BCK1, stronger effect = lower value 1.03 and 0.979 | locus YJL115W, strain asf1, stronger effect = lower value 0.996 | locus YJL129C, strain trk1, stronger effect = lower value 0.96 | locus YJL134W, strain LCB3, stronger effect = lower value 0.977 | locus YJL154C, strain vps35, stronger effect = lower value 0.995 | locus YJL164C, strain tpk1, stronger effect = lower value 1.01 | locus YJL166W, strain qcr8, stronger effect = lower value 0.955 | locus YJL168C, strain set2, stronger effect = lower value 0.995 | locus YJL187C, strain SWE1 (second series), stronger effect = lower value 1.01 | locus YJR043C, strain POL32, stronger effect = lower value 0.942 | locus YJR066W, strain TOR1, stronger effect = lower value 0.935 | locus YKL009W, strain mrt4, stronger effect = lower value 0.955 | locus YKL068W, stronger effect = lower value 0.969 | locus YKL085W, strain MDH1 (second series), stronger effect = lower value 0.987 | locus YKL085W, strain MDH1, stronger effect = lower value 0.987 | locus YKL160W, strain elf1, stronger effect = lower value 1.04 | locus YKL190W, strain CNB1, stronger effect = lower value 0.996 | locus YKR001C, strain vps1, stronger effect = lower value 0.978 | locus YKR026C, strain gcn3, stronger effect = lower value 1.05 | locus YKR091W, strain srl3, stronger effect = lower value 1 | locus YLL001W, strain dnm1, stronger effect = lower value 0.971 | locus YLL026W, stronger effect = lower value 0.994 | locus YLL041C, strain sdh2, stronger effect = lower value 0.989 | locus YLR027C, strain aat2, stronger effect = lower value 1.01 | locus YLR039C, strain RIC1, stronger effect = lower value 0.97 | locus YLR058C, strain SHM2, stronger effect = lower value 0.973 | locus YLR102C, strain apc9, stronger effect = lower value 0.973 | locus YLR113W, strain HOG1, stronger effect = lower value 1.02 | locus YLR221C, strain rsa3, stronger effect = lower value 0.969 | locus YLR258W, strain gsy2, stronger effect = lower value 0.992 | locus YLR262C, strain YPT6 (second series), stronger effect = lower value 0.985 | locus YLR268W, strain sec22, stronger effect = lower value 0.954 | locus YLR320W, strain mms22, stronger effect = lower value 0.978 | locus YLR330W, strain CHS5, stronger effect = lower value 0.992 | locus YLR342W, strain FKS1, stronger effect = lower value 1.01 | locus YLR357W, strain rsc2, stronger effect = lower value 1.04 | locus YLR370C, strain arc18, stronger effect = lower value 0.973 | locus YLR371W, strain rom2, stronger effect = lower value 0.986 | locus YLR384C, strain iki3, stronger effect = lower value 0.971 | locus YLR418C, strain cdc73, stronger effect = lower value 0.976 | locus YML016C, strain PPZ1, stronger effect = lower value 0.969 | locus YML032C, strain rad52, stronger effect = lower value 0.952 | locus YML120C, strain ndi1, stronger effect = lower value 1.01 | locus YML124C, strain tub3, stronger effect = lower value 0.992 | locus YMR058W, strain fet3, stronger effect = lower value 0.999 | locus YMR078C, strain ctf18, stronger effect = lower value 0.971 | locus YMR125W, strain sto1, stronger effect = lower value 1.01 | locus YMR129W, stronger effect = lower value 0.987 | locus YMR205C, strain PFK2, stronger effect = lower value 1.05 | locus YMR223W, strain ubp8, stronger effect = lower value 0.978 | locus YMR231W, strain pep5, stronger effect = lower value 0.971 | locus YMR307W, strain GAS1, stronger effect = lower value 1.01 | locus YNL067W, strain RPL9B, stronger effect = lower value 1.03 | locus YNL071W, strain lat1, stronger effect = lower value 0.984 | locus YNL128W, strain TEP1, stronger effect = lower value 0.954 | locus YNL153C, strain GIM3, stronger effect = lower value 1.01 | locus YNL183C, strain NPR1, stronger effect = lower value 0.944 | locus YNL209W, strain ssb2, stronger effect = lower value 0.999 | locus YNL233W, strain BNI4, stronger effect = lower value 1.02 | locus YNL248C, strain rpa49, stronger effect = lower value 0.962 | locus YNL250W, strain rad50, stronger effect = lower value 0.982 | locus YNL271C, strain bni1, stronger effect = lower value 0.983 | locus YNL298W, strain CLA4, stronger effect = lower value 0.993 | locus YNL307C, strain MCK1, stronger effect = lower value 0.99 | locus YNL322C, strain KRE1 (second series), stronger effect = lower value 0.987 | locus YNL322C, strain KRE1, stronger effect = lower value 0.987 | locus YNR049C, strain mso1, stronger effect = lower value 0.991 | locus YNR052C, strain pop2, stronger effect = lower value 0.999 | locus YOL006C, strain TOP1, stronger effect = lower value 0.955 | locus YOL012C, strain htz1 1.02 | locus YOL147C, strain pex11, stronger effect = lower value 0.998 | locus YOR001W, strain rrp6, stronger effect = lower value 0.935 | locus YOR061W, strain CKA2, stronger effect = lower value 0.967 | locus YOR069W, strain VPS5, stronger effect = lower value 1 | locus YOR070C, strain gyp1, stronger effect = lower value 1.02 | locus YOR080W, strain dia2, stronger effect = lower value 0.98 | locus YOR083W, strain WHI5, stronger effect = lower value 1.04 | locus YOR106W, strain vam3, stronger effect = lower value 1.02 | locus YOR136W, strain idh2, stronger effect = lower value 0.971 | locus YOR144C, strain elg1, stronger effect = lower value 0.964 | locus YOR184W, strain ser1, stronger effect = lower value 0.95 | locus YOR231W, strain MKK1, stronger effect = lower value 0.982 | locus YOR265W, strain rbl2, stronger effect = lower value 1.01 | locus YOR270C, strain vph1, stronger effect = lower value 0.841 | locus YOR290C, strain snf2, stronger effect = lower value 1.03 | locus YOR316C, strain cot1, stronger effect = lower value 0.989 | locus YPL051W, strain arl3, stronger effect = lower value 0.979 | locus YPL078C, strain atp4, stronger effect = lower value 1.02 | locus YPL106C, strain sse1, stronger effect = lower value 1.02 | locus YPL240C, strain hsp82, stronger effect = lower value 0.984 | locus YPL241C, strain CIN2, stronger effect = lower value 0.985 | locus YPL256C, strain CLN2, stronger effect = lower value 0.993 | locus YPR119W, strain clb2, stronger effect = lower value 0.998 | locus YPR141C, strain kar3, stronger effect = lower value 0.983 | locus YPR163C, strain tif3, stronger effect = lower value 0.986 | locus YPR167C, strain met16, stronger effect = lower value 0.988 | strain wtn01, stronger effect = lower value 0.972
